Here are results for 16 molecules from the supplement of paper PMC8371130.

Structures can show the parent of a compound that is named as a salt.

For this assay, the system named is HL-1. Briefly: relative cell viability (CellTiter-Glo) vs DMSO control (% of DMSO control); higher = more viable cells. In short, it runs like this: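 Viability of HL-1 mouse atrial cardiomyocytes was assessed by CellTiter-Glo luminescence and normalised to vehicle-treated control cells. Cells were plated in 384-well plates at 1000 cells per well with compounds at 40, 200, 1000 or 5000 nM in 0.01% DMSO, and one day later were placed at 1% O2 for 48 h, then reoxygenated for 24 h, or kept in normoxia for the same duration.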
(In general: Cellular ATP, detected with luciferase, serves as a proxy for viable cell number.)

[1] abbreviates: oxygen condition: hypoxia 48 h (1% O2) + reoxygenation 24 h, 40 nM.
Where [2] appears, read: oxygen condition: hypoxia 48 h (1% O2) + reoxygenation 24 h, 200 nM.
Setting [3] is: oxygen condition: hypoxia 48 h (1% O2) + reoxygenation 24 h, 1000 nM.
Setting [4] is: oxygen condition: hypoxia 48 h (1% O2) + reoxygenation 24 h, 5000 nM.
[5] abbreviates: oxygen condition: normoxia 72 h, 40 nM.
The mark [6] stands for this setting: oxygen condition: normoxia 72 h, 200 nM.
Setting [7] is: oxygen condition: normoxia 72 h, 1000 nM.
[8] abbreviates: oxygen condition: normoxia 72 h, 5000 nM.

For the molecule `Cc1ccc(S(=O)(=O)NC(=O)NN2CC3CCCC3C2)cc1` (stereo not drawn) [Gliclazide], the relative cell viability under setting [1] was 104; the relative cell viability under setting [2] was 110; the relative cell viability under setting [3] is 111; the relative cell viability under setting [4] came to 104; the relative cell viability under setting [5] amounted to 112; the relative cell viability under setting [6] stood at 113. Also, the relative cell viability by setting is: under setting [7], 118; under setting [8], 112.
As for `CCCc1cc(=O)[nH]c(=S)[nH]1` [Propylthiouracil], the relative cell viability stood at 106 under setting [1]; 105 under setting [2]; 107 under setting [3]; 120 under setting [4]; 99.3 under setting [5]; 108 under setting [6]. Moreover, the relative cell viability by setting is: under setting [7], 107; under setting [8], 110.
As to `Nc1[nH]cnc2ncnc1-2` [Adenine hydrochloride], the relative cell viability is 108 under setting [1]; 105 under setting [2]; 104 under setting [3]; 110 under setting [4]; 100 under setting [5]; 96.4 under setting [6]. Also, the relative cell viability turned out to be 103 under setting [7] and 107 under setting [8].
As for `C[C@@H](CN1CC(=O)NC(=O)C1)N1CC(=O)NC(=O)C1` [Dexrazoxane Hydrochloride], the relative cell viability is, setting by setting: under setting [1], 98.2; under setting [2], 105; under setting [3], 104; under setting [4], 106; under setting [5], 101; under setting [6], 96.3. Besides, the relative cell viability runs as follows: under setting [7], 92.8; under setting [8], 94.8.
Take `CN(Cc1ccc(C(C)(C)C)cc1)Cc1cccc2ccccc12` [Butenafine HCl]: the relative cell viability came to 98.1 under setting [1]; 104 under setting [2]; 106 under setting [3]; 109 under setting [4]; 104 under setting [5]; 100 under setting [6]. In addition, the relative cell viability stood at 106 under setting [7] and 110 under setting [8].
In the case of `C=C1CC[C@H](O)C/C1=C/C=C1\CCC[C@]2(C)[C@@H]([C@H](C)CCCC(C)C)CC[C@@H]12` [Vitamin D3], the relative cell viability is, setting by setting: under setting [1], 104; under setting [2], 89.6; under setting [3], 54.7; under setting [4], 109; under setting [5], 94.8; under setting [6], 70.8. The relative cell viability by setting is: under setting [7], 66.2; under setting [8], 116.
As to `O=C[C@H](O)[C@@H](O)[C@H](O)CO` [Xylose], the relative cell viability turned out to be 106 under setting [1]; 102 under setting [2]; 103 under setting [3]; 111 under setting [4]; 107 under setting [5]; 105 under setting [6]. Further, the relative cell viability turned out to be 112 under setting [7] and 111 under setting [8].
Take `Oc1ccc(OC2CCCCO2)cc1` (stereo not drawn) [Deoxyarbutin]: the relative cell viability stood at 103 under setting [1]; 104 under setting [2]; 107 under setting [3]; 113 under setting [4]; 103 under setting [5]; 102 under setting [6]. Also, the relative cell viability reads like this: under setting [7], 113; under setting [8], 109.
Turning to `CCOC(=O)c1ncn2c1CN(C)C(=O)c1cc(F)ccc1-2` [Flumazenil], the relative cell viability reads like this: under setting [1], 104; under setting [2], 107; under setting [3], 100; under setting [4], 115; under setting [5], 107; under setting [6], 98.5. Also, the relative cell viability stood at 104 under setting [7] and 106 under setting [8].
For the molecule `CCCN(CCC)S(=O)(=O)c1ccc(C(=O)O)cc1` [Probenecid], the relative cell viability under setting [1] stood at 103; the relative cell viability under setting [2] came out at 109; the relative cell viability under setting [3] is 108; the relative cell viability under setting [4] was 110; the relative cell viability under setting [5] is 101; the relative cell viability under setting [6] is 104. In addition, the relative cell viability by setting is: under setting [7], 109; under setting [8], 115.
`CCN(CCCc1ccccc1)CCCc1ccccc1` [Alverine Citrate]: the relative cell viability was found to be 107 under setting [1]; 110 under setting [2]; 102 under setting [3]; 110 under setting [4]; 102 under setting [5]; 105 under setting [6]. For the same molecule, the relative cell viability reads like this: under setting [7], 106; under setting [8], 113.
For the molecule `O=C(CCCN1CCC(O)(c2ccc(Cl)cc2)CC1)c1ccc(F)cc1` [Haloperidol], the relative cell viability runs as follows: under setting [1], 101; under setting [2], 99.4; under setting [3], 102; under setting [4], 101; under setting [5], 92.8; under setting [6], 98. Also, the relative cell viability by setting is: under setting [7], 100; under setting [8], 98.5.
For the molecule `NC(=O)c1cn(Cc2c(F)cccc2F)nn1` [Rufinamide], the relative cell viability amounted to 103 under setting [1]; 106 under setting [2]; 109 under setting [3]; 112 under setting [4]; 106 under setting [5]; 106 under setting [6]. The relative cell viability is, setting by setting: under setting [7], 111; under setting [8], 112.
For the molecule `CN(C)/N=N/c1[nH]cnc1C(N)=O` [Dacarbazine], the relative cell viability reads like this: under setting [1], 97.5; under setting [2], 107; under setting [3], 110; under setting [4], 113; under setting [5], 105; under setting [6], 106. Also, the relative cell viability is, setting by setting: under setting [7], 107; under setting [8], 113.
On to `CN1C2=CC(=O)/C(=N\NC(N)=O)C=C2CC1S(=O)(=O)O` (stereo not drawn) [Carbazochrome sodium sulfonate], for which the relative cell viability runs as follows: under setting [1], 99; under setting [2], 97; under setting [3], 101; under setting [4], 112; under setting [5], 95; under setting [6], 102. The relative cell viability came to 89.9 under setting [7] and 108 under setting [8].
Consider `CCc1ccc(CCOc2ccc(CC3SC(=O)NC3=O)cc2)nc1` (stereo not drawn) [Pioglitazone], for which the relative cell viability is, setting by setting: under setting [1], 109; under setting [2], 110; under setting [3], 114; under setting [4], 116; under setting [5], 104; under setting [6], 107. The relative cell viability reads like this: under setting [7], 117; under setting [8], 120.
